Measurements published in PubChem BioAssay (EPA / NIEHS).
Results filed as inconclusive are left out. Activity calls are given as the source filed them. How the source made its calls: active means hit-call score of the fitted dose curve at least 0.9, where 1 is the maximum; inconclusive means response in the unintended direction; inactive means score below 0.9.

Assays:
[1] = Tanguay_ZF_120hpf_TR_legacy: (Legacy) Oregon State University Tanguay Lab 120 Hour Post-fertilization zebrafish Assay for Touch Response (AID 2283667)
Summary of the method: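 Tropical 5D wild-type zebrafish embryos were exposed statically in sealed, foil-covered plates at 28C until 120 hpf, with 0.64% (vol/vol) final DMSO. Touch response was scored as present or absent; embryos that died were not scored.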

[2] = read-out: glucuronosyltransferase (UGT1A1), UGT1A1 (gene 54658); experiment: CLD_UGT1A1_6hr: CellzDirect (CLD) Gene Expression Assay for glucuronosyltransferase (UGT1A1) at 6 hours (AID 2283672)
Summary of the method: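 Primary human hepatocytes from two donor preparations, dosed with fresh solutions in 0.2% DMSO, harvested at 6 h. UGT1A1 mRNA measured by qNPA chemiluminescence; induction fitted upward versus DMSO.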

[3] = read-out: xenobiotic metabolism (CYP1A1), CYP1A1 (gene 1543); experiment: CLD_CYP1A1_24hr: CellzDirect (CLD) Gene Expression Assay for xenobiotic metabolism (CYP1A1) at 24 hours (AID 2283673);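 further: CYP1A1 mRNA level by quantitative nuclease protection with chemiluminescence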
Summary of the method: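 Primary human hepatocytes dosed daily with fresh solutions in 0.2% DMSO vehicle. mRNA measured at 24 h by quantitative nuclease protection assay with chemiluminescence; gain-of-signal fit versus DMSO, with morphology-based cytotoxicity flags.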

[4] = read-out: Cytochrome P450 2B6 (Homo sapiens) (UniProt P20813); experiment: CLD_CYP2B6_6hr: CellzDirect (CLD) Gene Expression Assay for xenobiotic metabolism (CYP2B6) at 6 hours (AID 2283677);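 further: actives raise CYP2B6 transcript above DMSO baseline so AC50 marks an inducer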
Summary of the method: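 Primary human hepatocytes dosed with chemicals at multiple concentrations, vehicle 0.2% DMSO; CYP2B6 mRNA induction measured 6 h after dosing by quantitative nuclease protection assay with chemiluminescence, gain of signal fitted relative to DMSO.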

[5] = CLD_ACTIN_6hr: CellzDirect (CLD) Gene Expression Assay for Baseline Control (Actin) at 6 hours (AID 2283676);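 further: active means increased actin mRNA relative to DMSO vehicle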
Summary of the method: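 Primary human hepatocytes dosed with fresh chemical solutions (vehicle 0.2% DMSO), harvested at 6 h. Actin mRNA quantified by quantitative nuclease protection assay with chemiluminescent read-out, as background control relative to DMSO.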

[6] = read-out: Cytochrome P450 2C19 (Homo sapiens) (UniProt P33261); experiment: CLD_CYP2C19_6hr: CellzDirect (CLD) Gene Expression Assay for xenobiotic metabolism (CYP2C19) at 6 hours (AID 2283678)
Summary of the method: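 Primary human hepatocytes from two donor preparations were dosed daily, with 0.2% DMSO as vehicle, and harvested 6 h after dosing. CYP2C19 mRNA induction was measured by qNPA chemiluminescence and fitted as gain of signal against DMSO.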

[7] = read-out: ABC Transporter (ABCB11), ABCB11 (gene 8647); experiment: CLD_ABCB11_6hr: CellzDirect (CLD) Gene Expression Assay for ABC Transporter (ABCB11) at 6 hours (AID 2283675);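 further: hits raise ABCB11 mRNA level so AC50 marks induction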
Summary of the method: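 Human primary hepatocytes (two donor preparations) given fresh chemical daily at multiple concentrations, vehicle 0.2% DMSO. ABCB11 mRNA induction measured 6 h after dosing by qNPA chemiluminescence versus DMSO; cytotoxicity annotated from morphology.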

[8] = CLD_ACTIN_24hr: CellzDirect (CLD) Gene Expression Assay for Baseline Control (Actin) at 24 hours (AID 2283670)
Summary of the method: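 Primary human hepatocytes dosed over multiple concentrations with 0.2% DMSO vehicle; actin mRNA measured at 24 h by qNPA chemiluminescence. Background control endpoint, fitted as gain of signal versus DMSO.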

[9] = read-out: sulfotransferase (SULT2A), SULT2A1 (gene 6822); experiment: CLD_SULT2A_6hr: CellzDirect (CLD) Gene Expression Assay for sulfotransferase (SULT2A) at 6 hours (AID 2283669);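 further: hits raise transcript level above the DMSO vehicle baseline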
Summary of the method: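 Primary human hepatocytes from two donor preparations were dosed daily with chemicals or 0.2% DMSO and harvested at 6 h. Transcript induction read by qNPA chemiluminescence, fitted for gain of signal relative to DMSO; morphology-based cytotoxicity annotated.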

Sequence of Cytochrome P450 2C19 (Homo sapiens) (P33261 whole entry, looked up): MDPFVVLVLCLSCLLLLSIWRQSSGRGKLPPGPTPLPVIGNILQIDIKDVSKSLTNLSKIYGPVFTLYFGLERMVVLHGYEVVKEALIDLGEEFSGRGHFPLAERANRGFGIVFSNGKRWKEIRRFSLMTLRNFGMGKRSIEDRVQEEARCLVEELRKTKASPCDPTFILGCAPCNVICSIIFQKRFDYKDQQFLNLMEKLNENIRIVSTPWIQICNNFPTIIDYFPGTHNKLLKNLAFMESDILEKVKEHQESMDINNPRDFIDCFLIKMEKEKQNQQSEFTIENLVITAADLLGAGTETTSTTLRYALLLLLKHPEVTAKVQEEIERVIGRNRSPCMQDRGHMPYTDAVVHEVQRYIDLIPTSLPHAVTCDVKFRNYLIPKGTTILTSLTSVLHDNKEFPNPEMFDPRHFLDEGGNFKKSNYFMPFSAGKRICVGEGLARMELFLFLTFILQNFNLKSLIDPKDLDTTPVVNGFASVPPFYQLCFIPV

## CCOP(=O)(NC(C)C)Oc1ccc(SC)c(C)c1 (configuration not stated)
[1]
  outcome: inactive
[2]
  outcome: inactive
[3]
  AC50: 20 µM (active)

## CCc1cccc(CC)c1N(COC)C(=O)CCl
[1]
  outcome: inactive
[2]
  outcome: inactive
[4]
  AC50: 2.58 µM (active)

## CCCOc1nn(C(=O)NS(=O)(=O)c2ccccc2C(=O)OC)c(=O)n1C
[1]
  outcome: inactive
[2]
  outcome: inactive
[3]
  outcome: inactive
[5]
  outcome: inactive
[6]
  outcome: inactive

## CCC(=O)Nc1ccc(Cl)c(Cl)c1
[1]
  outcome: inactive
[2]
  outcome: inactive
[7]
  outcome: inactive
[6]
  outcome: inactive

## N#CSCSC#N
[8]
  outcome: inactive
[2]
  outcome: inactive
[5]
  outcome: inactive
[4]
  outcome: inactive

## COc1cc(OC)nc(Sc2cccc(Cl)c2C(=O)O)n1
[1]
  outcome: inactive
[2]
  outcome: inactive
[5]
  outcome: inactive
[6]
  outcome: inactive

## CCOP(=S)(OCC)Oc1cc(C)nc(C(C)C)n1
[1]
  outcome: inactive
[2]
  outcome: inactive
[5]
  outcome: inactive

## CNc1cnn(-c2cccc(C(F)(F)F)c2)c(=O)c1Cl
[1]
  outcome: inactive
[2]
  outcome: inactive
[7]
  outcome: inactive
[5]
  outcome: inactive
[6]
  outcome: inactive

## C=C(C)[C@H]1Cc2c(ccc3c2O[C@@H]2COc4cc(OC)c(OC)cc4[C@@H]2C3=O)O1
[1]
  outcome: inactive
[2]
  outcome: inactive
[5]
  outcome: inactive

## CC(COc1ccc(Oc2ccccc2)cc1)Oc1ccccn1 (configuration not stated)
[1]
  outcome: inactive
[2]
  outcome: inactive
[3]
  outcome: inactive
[4]
  AC50: 3.97 µM (active)

## CN1COCN(Cc2cnc(Cl)s2)C1=N[N+](=O)[O-]
[8]
  outcome: inactive
[2]
  outcome: inactive
[5]
  outcome: inactive
[6]
  outcome: inactive

## CCCCOC(=O)c1ccccc1C(=O)O
[1]
  outcome: inactive
[2]
  outcome: inactive
[4]
  outcome: inactive
[6]
  outcome: inactive

## Cc1cc(C2CC2)nc(Nc2ccccc2)n1
[2]
  outcome: inactive
[5]
  outcome: inactive

## C#CC(C)(C)NC(=O)c1cc(Cl)cc(Cl)c1
[1]
  outcome: inactive
[2]
  outcome: inactive
[5]
  outcome: inactive
[4]
  AC50: 4.15 µM (active)

## CSc1nc(NC(C)C)nc(NC(C)C)n1
[1]
  outcome: inactive
[2]
  outcome: inactive
[3]
  AC50: 6.14 µM (active)
[6]
  outcome: inactive

## CCCCN(CC)c1c([N+](=O)[O-])cc(C(F)(F)F)cc1[N+](=O)[O-]
[1]
  outcome: inactive
[2]
  outcome: inactive
[5]
  outcome: inactive

## CCOP(=O)(OCC)Oc1cc(C)nc(C(C)C)n1
[1]
  outcome: inactive
[2]
  outcome: inactive
[3]
  outcome: inactive
[5]
  outcome: inactive
[6]
  outcome: inactive

## CCCSP(=O)(OCC)SCCC
[2]
  outcome: inactive

## Nc1c(Cl)cc([N+](=O)[O-])cc1Cl
[1]
  AC50: 38.8 µM (active)
[3]
  AC50: 9.35 µM (active)
[5]
  outcome: inactive
[6]
  outcome: inactive

## CC(=NC#N)N(C)Cc1ccc(Cl)nc1
[1]
  outcome: inactive
[2]
  outcome: inactive
[5]
  outcome: inactive
[6]
  outcome: inactive

## CCC(CC)Nc1c([N+](=O)[O-])cc(C)c(C)c1[N+](=O)[O-]
[1]
  outcome: inactive
[2]
  outcome: inactive
[4]
  AC50: 3.47 µM (active)

## CCCCSP(=O)(SCCCC)SCCCC
[1]
  outcome: inactive
[2]
  outcome: inactive
[7]
  outcome: inactive
[5]
  outcome: inactive

## CSc1nnc(C(C)(C)C)c(=O)n1N
[8]
  outcome: inactive
[2]
  outcome: inactive
[5]
  outcome: inactive

## C[Si](Cn1cncn1)(c1ccc(F)cc1)c1ccc(F)cc1
[9]
  outcome: inactive
[8]
  outcome: inactive
[2]
  outcome: inactive
[7]
  outcome: inactive
[5]
  outcome: inactive

## CCOP(=S)(OCC)OC(Cl)C(Cl)(Cl)Cl (configuration not stated)
[9]
  outcome: inactive
[2]
  outcome: inactive
[5]
  outcome: inactive

## CC(C)[C@H](C(=O)O[C@H](C#N)c1cccc(Oc2ccccc2)c1)c1ccc(Cl)cc1
[1]
  AC50: 5.43 µM (active)
[2]
  outcome: inactive
[3]
  outcome: inactive
[5]
  outcome: inactive
[4]
  AC50: 3.42 µM (active)

## O=C(O)c1cc(Oc2ccc(C(F)(F)F)cc2Cl)ccc1[N+](=O)[O-]
[1]
  outcome: inactive
[2]
  outcome: inactive
[5]
  outcome: inactive
[4]
  outcome: inactive
[6]
  outcome: inactive

## CCC(=NOC/C=C/Cl)C1=C(O)CC(C2CCOCC2)CC1=O (configuration not stated)
[8]
  outcome: inactive
[2]
  outcome: inactive
[5]
  outcome: inactive
[4]
  outcome: inactive
[6]
  outcome: inactive

## CCOC(=O)CC(SP(=O)(OC)OC)C(=O)OCC (configuration not stated)
[1]
  outcome: inactive
[2]
  outcome: inactive
[5]
  outcome: inactive
[6]
  outcome: inactive

## CC1=NNC(=O)N(/N=C/c2cccnc2)C1
[1]
  outcome: inactive
[2]
  outcome: inactive
[5]
  outcome: inactive
[6]
  outcome: inactive

## CNC(=O)ON=C(C)SC
[8]
  outcome: inactive
[2]
  outcome: inactive
[3]
  outcome: inactive
[5]
  outcome: inactive
[4]
  outcome: inactive
[6]
  outcome: inactive

## COc1ccc(C(=CC(=O)N2CCOCC2)c2ccc(Cl)cc2)cc1OC
[1]
  AC50: 42.4 µM (active)
[2]
  outcome: inactive
[5]
  outcome: inactive
[4]
  AC50: 4.1 µM (active)

## CCOP(=O)(SC(C)CC)N1CCSC1=O (configuration not stated)
[1]
  outcome: inactive
[2]
  outcome: inactive
[5]
  outcome: inactive
[6]
  outcome: inactive

## CN(C)C(=O)Nc1cccc(C(F)(F)F)c1
[1]
  outcome: inactive
[2]
  outcome: inactive
[3]
  AC50: 2.41 µM (active)
[5]
  outcome: inactive
[4]
  outcome: inactive
[6]
  outcome: inactive

## CCOP(=S)(Oc1cnc(C(C)(C)C)nc1)OC(C)C (configuration not stated)
[1]
  outcome: inactive
[2]
  outcome: inactive
[3]
  AC50: 7.48 µM (active)
[5]
  outcome: inactive

## CC(C)N(C(=O)SCC(Cl)=C(Cl)Cl)C(C)C
[1]
  outcome: inactive
[2]
  outcome: inactive
[7]
  outcome: inactive
[5]
  outcome: inactive
[6]
  outcome: inactive

## CCNc1nc(Cl)nc(NC(C)(C)C#N)n1
[1]
  outcome: inactive
[2]
  outcome: inactive
[4]
  AC50: 3.62 µM (active)
[6]
  outcome: inactive
